This is an account of results in PubChem BioAssay AID588847 (Broad Institute, 2011).

Measured potencies and affinities stand elsewhere. Calls of active or inactive are those of the source.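 The calls were made as follows: active = compounds lowering luciferase light with a fitted half-maximal dose at most twice the top tested dose; inconclusive = flat fit inhibiting 30 to 70%, or unreliable fit; inactive = the rest.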

This experiment deals with Luciferin 4-monooxygenase (Photuris pensylvanica) (UniProt Q27757). The experiment can be described thus: firefly luciferase enzyme inhibitors, dose response, counter-screen for HSF-1 reporter inhibitor project, biochemical, Cell Titer Glo, luminescence, cherry-picks (AID 588847). The conditions noted are these: ATP; series mostly up to 26 µM. (In general: Counterscreens check selectivity or assay interference.)
Sequence of Luciferin 4-monooxygenase (Photuris pensylvanica) (Q27757 whole entry, looked up): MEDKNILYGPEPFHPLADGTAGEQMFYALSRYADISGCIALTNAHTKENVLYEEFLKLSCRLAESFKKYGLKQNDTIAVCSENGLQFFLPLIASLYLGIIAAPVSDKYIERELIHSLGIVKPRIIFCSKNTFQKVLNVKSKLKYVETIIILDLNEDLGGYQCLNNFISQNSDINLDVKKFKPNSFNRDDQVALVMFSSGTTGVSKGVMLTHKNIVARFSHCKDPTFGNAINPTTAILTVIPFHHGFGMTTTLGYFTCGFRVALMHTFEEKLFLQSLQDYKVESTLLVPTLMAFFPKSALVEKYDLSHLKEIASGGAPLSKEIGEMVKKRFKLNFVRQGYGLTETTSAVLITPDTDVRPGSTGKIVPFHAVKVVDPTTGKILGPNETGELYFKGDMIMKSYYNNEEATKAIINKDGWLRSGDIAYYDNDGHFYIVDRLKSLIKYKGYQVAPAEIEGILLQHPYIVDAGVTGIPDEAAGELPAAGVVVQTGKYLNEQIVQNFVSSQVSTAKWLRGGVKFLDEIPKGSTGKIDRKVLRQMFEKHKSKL
Consider `COC(=O)c1ccccc1NC(=O)c1ccc(-c2ccc(Br)cc2)o1`, for which the outcome was inactive.

As to `O=C(Nc1ccc(F)cc1F)c1cc2nc3c(c(C(F)(F)F)n2n1)CCCC3`, the outcome was inactive.

As for `O=[N+]([O-])c1nn(-c2ccc3c(c2)OCCO3)n(O)c1=Nc1ccccc1`, the call was inactive.

Consider `CC(=O)[C@@]1(O)C(C)CC2C3C=C(C)C4=Cc5c(cnn5-c5ccccc5)C[C@]4(C)C3C(O)C[C@@]21C` (stereo partly drawn), for which the compound was called inactive.

On to `Cc1nc(SCC(=O)Nc2nc3ccccc3s2)c(C#N)c(C)c1C`, for which the outcome was inactive.

Regarding `Cc1ccc(C(=O)Nc2sc(C)c(-c3ccccc3)c2C(N)=O)cc1[N+](=O)[O-]`, the result was inactive.

Turning to `COc1cc([C@@H]2c3cc4c(cc3[C@H](O)[C@H]3COC(=O)[C@H]23)OCO4)cc(OC)c1OC`, the outcome was inactive.

As to `CC(=O)OCC(=O)[C@@]12OC(C)(C)O[C@@H]1CC1C3C[C@H](F)C4=CC(=O)C=CC4(C)[C@@]3(F)C(O)CC12C` (stereo partly drawn), the call was inactive.
